Assay results taken from PubChem BioAssay AID1979 (Broad Institute, 2009).
Out of some 300,000 compounds screened, about 1,700 (0.57%) were called active. About 2% were inconclusive and are not listed.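 How the source made its calls: active means growth inhibition above about 58% in most replicates (limit read from the data, passing the limit was not always enough); inconclusive means exactly half the replicates above a set limit; inactive means most replicates below a set limit.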 The list comes from a sample in which actives are over-represented; it also holds similar structures and randomly drawn compounds.

Assay: C. albicans growth inhibition with fluconazole, primary screen, CaCi-2 strain, Alamar Blue fluorescence (AID 1979);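 further: all wells also contain fluconazole at 8 µg/ml as a sub-toxic cotreatment; 0% = median of DMSO wells and 100% = median of geldanamycin control wells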
Settings: C. albicans CaCi-2 (fluconazole-resistant clinical isolate) + fluconazole, 48 h, stronger effect = higher value, concentration not given here

Growth inhibition, active:
Oc1c(C(c2ccccn2)N2CCOCC2)ccc2cccnc12 (stereo not drawn) 85.8%
CC1COc2ccccc2N1S(=O)(=O)c1ccccc1 (stereo not drawn) 99.8%
S=c1[nH]nc(-c2cccs2)n1/N=C/c1cccs1 78.7%
O=C(NCC(=O)N(CC1CCCO1)C(C(=O)NC1CCCCC1)c1ccccc1)c1ccco1 (stereo not drawn) 103%
O=C(Nc1nnc(-c2ccccc2)o1)c1cc(-c2cccs2)nc2ccccc12 89.3%
O=C1c2ccccc2NC(c2ccc(-c3cccc(Cl)c3)o2)N1O (stereo not drawn) 96.8%
Cc1ccc(C)c(NC(=S)NNC(=O)c2csc(C)c2)c1 82.7%
Nc1cc(N)nc(SCc2cccc(F)c2)n1 93.5%
Cc1c(Cl)c([N+](=O)[O-])nn1Cc1ccc(C(=O)N/N=C\c2cc(Cl)ccc2O)o1 112%
OC(CNCC1CCCO1)Cn1c2ccc(Br)cc2c2cc(Br)ccc21 (stereo not drawn) 101%
Nc1nonc1-n1nnc(C(=O)N/N=C/c2cc(Br)ccc2O)c1CSC1=NCCS1 90.5%

Growth inhibition, inactive:
COc1ccc(N(C(=O)CNC(=O)c2ccco2)C(C(=O)NCC2CCCO2)c2ccccc2)cc1Cl (stereo not drawn) 7.7%
CC(C)NC(=S)N1CCN(C(c2ccccc2)c2ccccc2)CC1 11.5%
O=[N+]([O-])c1ccc(O)c(/C=N/Nc2ccccc2[N+](=O)[O-])c1 -1.45%
COc1ccc(-c2cc(C(=O)NC(Cc3c[nH]c4ccccc34)C(=O)O)c(C)o2)cc1OC (stereo not drawn) -7.28%
N#Cc1cccc(OC(=O)c2ccc3c(=O)n4c(nc3c2)CCC4)c1 6.7%
O=C1N[C@@H](Cc2ccccc2)C(=O)N2[C@H]1C[C@]1(Br)c3ccccc3N(S(=O)(=O)c3ccccc3)[C@H]21 4.33%
CC(CN1CCC(n2nccc2NC(=O)C2CCCC2)CC1)c1ccccc1 (stereo not drawn) -5.12%
Cc1ccc(NNC(=O)c2c(F)cccc2Cl)cc1Cl 3.83%
Cc1ccc(C(=O)NNC(=O)C(C)Oc2ccc3ccccc3c2)o1 (stereo not drawn) -0.807%
Cc1ccc(-c2cc(C(=O)NC3CCN(Cc4ccccc4)CC3)c3ccccc3n2)cc1 2.43%
Cc1ccc(S(=O)(=O)NC(C)C(=O)NCc2ccc(Cl)cc2)cc1 (stereo not drawn) -3.28%
C=CCn1c(CC(=O)Nc2cccc(OC)c2)nnc1SCC(=O)NC1CCCCC1 4.51%
COc1cc(/C=N/NC(=O)c2cc(-c3ccccc3C)nc3ccccc23)cc(OC)c1O 32.7%
CC(=O)O[C@H]1CC[C@@]2(C)[C@@H](CC[C@@H]3[C@@H]2CC[C@]2(C)[C@@H](C(C)(C)O)C[C@@H]32)C1 1.13%
Nc1c(C(=O)Nc2ccc3c(c2)OCCO3)nnn1Cc1ccccc1 9.7%
Cc1ccc(Nc2c3c(nc4ccccc24)CCC3)cc1 70.5%
Cc1cc(C(=O)NNC(=S)NC(C)c2ccccc2)cs1 (stereo not drawn) 12.8%
Cc1nc2sc3c(c2c(=O)n1NC(=O)CCl)CCCC3 9.31%
CC(C)C(=O)Nc1cccc(NC(=S)NC(=O)C(c2ccccc2)c2ccccc2)c1 50.4%
Cc1cc(C(=O)OC(C)C(=O)NC2CCCCC2C)c(C)o1 (stereo not drawn) -4.31%
Cc1ccc(C(=O)NCCNC(=O)c2ccccc2)cc1 5.77%
CCOc1ccc(CCNC(=O)COC(=O)CCS(=O)(=O)c2ccc(C)cc2)cc1OCC -6.92%
Cc1cccc(NC(=O)CN2C(=O)c3ccccc3C2=O)c1C -5.98%
COc1ccc(N/N=C2/CCCCC2=O)cc1 -21.7%
CN(C)c1ccc(/C=N\S(=O)(=O)c2ccccc2)cc1 -0.179%
Cc1cccc(C(=O)N2CCc3c([nH]c4ccccc34)C2CC(C)C)n1 (stereo not drawn) 12.9%
O=C(NC(Cc1ccccc1)C(=O)N1CCCC(C(F)(F)F)C1)c1ccccc1 (stereo not drawn) 1.33%
Cc1nc(-c2ccc(Cl)cc2)sc1C1(C)CC(c2ccc(Br)cc2)=NO1 (stereo not drawn) 1.65%
O=C(Nc1ccccc1Cl)Nn1cnnc1 16.1%
Cc1ccn2c(=O)c(NC(=O)c3cccc4ccccc34)c(C)nc2c1 1.1%
COc1ccc2nc(N3CCN(C(=O)c4ccc([N+](=O)[O-])o4)CC3)sc2c1 13.6%
CN(C(=O)COC(=O)CNC(=O)C12CC3CC(CC(C3)C1)C2)c1ccccc1 -17.2%
OCCCNc1nc(-c2ccccc2)c2cc(Cl)ccc2n1 14.2%
CC(C)Oc1ccc(S(=O)(=O)N2CCOCC2)cc1NC(=O)C1CSC2(C)CCC(=O)N12 (stereo not drawn) -0.702%
Cc1c(CCOC(=O)c2cc([N+](=O)[O-])ccc2Cl)sc[n+]1CCCCS(=O)(=O)[O-] -13.2%
Cc1c(Cl)c([N+](=O)[O-])nn1CCCC(=O)Nc1cc(Cl)ccc1Cl 0.816%
COC(=O)c1cc(-c2cccs2)nc2ccccc12 -7.15%
O=c1[nH]c(/C=C/c2cccc(Br)c2)nc2ccccc12 3.62%
O=C(O)c1ccc(S(=O)(=O)N2CCC(Cc3ccccc3)CC2)cc1 -2.12%
O=C(Nc1nc(-c2ccco2)c(-c2ccco2)s1)c1ccco1 -0.652%
COc1ccc(/C=N/Nc2ncnc3sc4c(c23)CCCC4)cc1O 18.5%
O=C(NN1C(=O)C2C(C1=O)C1C=CC2C12CC2)c1ccccc1Cl (stereo not drawn) 3.48%
Cc1ccc(S(=O)(=O)N2CCC(C(=O)OCC(=O)N(C)c3ccccc3)CC2)cc1C 5.01%
Cc1cc(NC(=O)CCS(=O)(=O)c2ccc(F)cc2)no1 -4.39%
CN(C)c1nc(NN)nc(Nc2ccc(F)cc2)n1 3.13%
Cc1ccccc1-n1c(SCC(=O)NCc2cccs2)nnc1-c1ccncc1 8.03%
Cc1ccc(-n2c(SCC(=O)N3c4ccccc4Sc4ccccc43)nnc2-c2ccncc2)cc1 -22.2%
